Calls of active or inactive are those of the source. Rule for the calls: active = hit-call score of the fitted dose curve at least 0.9, where 1 is the maximum; inactive = score below 0.9.

A short description of the assay: ATG_Oct_MLP_CIS: Attagene CIS-FACTORIAL HepG2 Assay for human Octamer-Binding Transcription Factor (Oct) (AID 2282993). Conditions: HepG2 Attagene cis-factorial Oct reporter, mRNA; actives raise or lower the signal. On the procedure:
ATG_CIS is a cell-based, multiplexed-readout assay that uses HepG2, a human liver cell line, with measurements taken at 24 hours after chemical dosing in a 24-well plate.ATG_Oct_MLP_CIS is one of 52 assay component(s) measured or calculated from the ATG_CIS assay. It is designed to make measurements of mRNA induction, a form of inducible reporter, as detected with fluorescence intensity signals by Reverse transcription polymerase chain reaction (RT-PCR) and Capillary electrophoresis technology.Data from the assay component ATG_Oct_MLP_CIS was analyzed into 1 assay endpoint. This assay endpoint, ATG_Oct_MLP_CIS, was analyzed with bidirectional fitting relative to DMSO as the negative control and baseline of activity. Using a type of inducible reporter, measures of mRNA for gain or loss-of-signal activity can be used to understand the reporter gene at the transcription factor-level as they relate to the gene POU2F1. Furthermore, this assay endpoint can be referred to as a primary readout, because this assay has produced multiple assay endpoints where this one serves a reporter gene function. To generalize the intended target to other relatable targets, this assay endpoint is annotated to the dna binding intended target family, where the subfamily is POU domain protein.
Human liver HepG2 cells are transiently transfected with multiple reporter transcription units (MRTUs) in 6-well plates using FuGene 6 reagent (Roche; 3 ml FuGene/1 mg DNA). The MRTU constructs are regulated by a cis-regulating element (promoter). […] A major difference between the CIS and TRANS system is that in CIS activities of endogenous TFs are measured, whereas the TRANS assay evaluates changes in activities of exogenous, chimeric NR-Gal4 proteins. […] At the end of 24 hour incubation, total RNA was isolated using TriZol reagent (Invitrogen). The isolated RNA is then reverse-transcribed using oligo(dT) primer and Mo-MLV reverse transcriptase (Invitrogen) with DNAse I (Ambion) treatment for 30 min. The one-tenth of the produced cDNA was amplified by PCR using Taq DNA polymerase (Invitrogen) and two reporter sequence-specific primers. The PCR products were fluorescently labeled by primer extension with 6-arboxyfluorescein (6-FAM) 5'-labeled reporter sequence-specific primer (2 min at 95 C, 20 s at 68 C and 10 min at 72 C) and these products were digested with 5U of HpaI (New England Biolabs) for 2h at 37 C. The fragments were purified using Qiaquick PCR columns (Qiagen), analyzed on an ABI 3130xL genetic analyzer (Applied Biosystems) with peak positions identified by using a set of X-rhodamine (ROX)-labeled MapMarker1000 molecular weight standards (BioVentures). The raw capillary electrophoresis data was processed using Attagraph software (Attagene).
With `CCCCCC1=CCCC1=O`, the result was inactive.
On the same count and under the same terms, with `CCOC(=O)[C@H](O)[C@@H](O)C(=O)OCC` the entry was “inactive”; with `COC(=O)c1ccccc1C`, “inactive”.
On the same count and under the same terms, the result for `C=C[C@@]1(C)CC(=O)[C@]2(O)[C@@]3(C)[C@@H](O)CCC(C)(C)[C@@H]3[C@H](O)[C@H](OC(C)=O)[C@@]2(C)O1` reads “inactive”.
On the same count and under the same terms, the result for `CCCCCCCCCCCCCc1ccccc1` reads “inactive”.
As to `CCOC(=O)c1ccc(C)cc1`, the result was inactive.
Turning to `Oc1ccccc1Cc1ccccc1O`, the AC50 (in general, the concentration at which the activity in the assay is half-maximal) was 134 µM (active).
Take `Cc1ccc(S(=O)(=O)N=C=O)cc1`: the result was inactive.
The same measure, in the same setting: with `O=C(O)C(F)(F)C(F)(F)C(F)(F)C(F)(F)C(=O)O` the entry was “inactive”.
Same read-out and setting: with `CC(C)=CCCC(C)=CC#N` the entry was “inactive”.
On to `C=C1C[C@H]2[C@@H]3C=C(C)C4=CC(=O)CC[C@]4(C)[C@H]3CC[C@]2(C)[C@@]1(OC(C)=O)C(C)=O`, for which the outcome was inactive.
Still for that read-out and setting: with `CCCCCCCO` the entry was “inactive”; with `Cc1ccc2c(c1)CCCN2`, “inactive”.
On to `CCCC/C=C/C=C\C=O`, for which the compound was classed as inactive.
With `O=C(Nc1ccccc1)c1cc(Cl)ccc1O`, the AC50 was 15.1 µM (active).
Same read-out and setting: with `COc1ccc(-c2coc3cc(O)cc(O)c3c2=O)cc1` the figure was 39 µM (active).
With `CC1=C(O)C(=O)C(C)O1` (stereo not given), the compound was called inactive.
Same read-out and setting: with `O=S(=O)(O)c1ccc(Nc2nc(Nc3ccc(C=Cc4ccc(Nc5nc(Nc6ccc(S(=O)(=O)O)cc6)nc(N(CCO)CCO)n5)cc4S(=O)(=O)O)c(S(=O)(=O)O)c3)nc(N(CCO)CCO)n2)cc1` the entry was “inactive”; with `Cn1cccc1`, “inactive”; with `O=C(O)C1CCC(C(=O)O)CC1` (stereo not given), “inactive”.
On the same count and under the same terms, the result for `CC1(C)CC(O)CC(C)(C)N1[O]` reads “inactive”.
Consider `O=C(OCc1ccccc1)c1ccc(O)cc1`, for which the AC50 was 125 µM (active).
`CCCc1ccc(O)c(OC)c1`: the outcome was inactive.
The same measure, in the same setting: the result for `Cc1cc(C)c(C=O)c(C)c1` reads “inactive”; that for `CCCCOCCOC(=O)COc1ccc(Cl)cc1Cl`, “inactive”.
The same measure, in the same setting: the result for `CCC[Si](OC)(OC)OC` reads “inactive”.
`CC(C)(c1ccccc1)c1ccc(Nc2ccc(C(C)(C)c3ccccc3)cc2)cc1`: the compound was called inactive.
On to `C=CC(=O)OCCCCCCOC(=O)C=C`, for which the AC50 was 26.2 µM (active).
As to `COC(=O)C=Cc1ccccc1`, the compound was called inactive.
The same measure, in the same setting: with `CCOc1ccc(NC(N)=O)cc1` the entry was “inactive”; with `CC(=O)OCC=C(C)C`, “inactive”.
As to `CCCCc1ccc(Cl)cc1`, the result was inactive.
`O=C1CCCN1C1CCCCC1`: the compound was called inactive.
Still for that read-out and setting: with `C=CCCCCCCCCO` the entry was “inactive”.
Still for that read-out and setting: the result for `CC(C)CCCCCOC(=O)CS` reads “inactive”.
Turning to `CC(=O)CCC=C(C)C`, the result was inactive.
On to `Oc1ccc(-c2ccccc2)c(Cl)c1`, for which the AC50 is 52.3 µM (active).
As for `CC(CC(C)C)=NO`, the outcome was inactive.
Take `N#Cc1ccc(C2CCCc3cncn32)cc1` (stereo not given): the compound was classed as inactive.
Still for that read-out and setting: with `CCc1cccc(C)c1N` the entry was “inactive”.
